Compound activity as filed in PubChem.
This is a sample that favours compounds with a hit; in the whole collection about 12% have one here.
JMJD2A Tudor: blocks the human JMJD2A Tudor domain. O75164. AlphaScreen JMJD2A-Tudor / H3K4me3 peptide binding. Potency, µM (series often up to 114 µM), for the others: top-dose activity change, negative = inhibition, usual class: inhibitors. hit rate 4.4% among 390,000; note: % is set by controls: 0 for no effect and ±100 for the full control effect; nearly all actives have a fitted effect of over 50% in size
BAZ2B block: blocks human BAZ2B; AID 504333; Q9UIF8; hit rate 4.4% among 360,000; Potency, µM (top dose mostly 114 µM), without a hit: top-dose activity change, negative = inhibition, actives largely listed as inhibitors; AlphaScreen BAZ2B-H3K14Ac peptide displacement; note: % is set by controls: 0 for no effect and ±100 for the full control effect; nearly all actives have a fitted effect of over 60% in size
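Inhibition is scored as reduced AlphaScreen emission. The BAZ2B/b-H3(5-23)K14Ac complex (50 nM each) in PBS pH 7.4, 0.01% Tween-20 meets compound (up to 110 uM) for 30 min at RT before bead addition.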
Sfp PPTase inh: Sfp phosphopantetheinyl transferase inhibition. hit rate 3.5% among 310,000. Q9F4F7. Biochemical Sfp PPTase activity, qHTS. Potency, µM, inactives show largest response in the series, negative = inhibition, most hits filed as inhibitors;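 note: the enzyme is Sfp with the accession as filed and its product quenches rhodamine fluorescence; 0% = enzyme reaction without inhibitor and -100% = no enzyme wells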
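With Hepes-Na pH 7.6 buffer containing 10 mM MgCl2, Sfp (15 nM) modified BHQ-2-YbbR (12.5 uM) using rhodamine-CoA (5 uM). Two reads 30 minutes apart at 525/598 nm yielded each well's rate.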
G9a inh: inhibitors of human histone lysine methyltransferase G9a; Q96KQ7; G9a H3K9 monomethylation, AlphaScreen, 2 h; Potency, µM (series often up to 102 µM), inactives show at the top dose activity, negative = inhibition, hits mostly inhibitors; hit rate 8.8% among 350,000; note: % is set by controls: 0 for no effect and ±100 for the full control effect; nearly all actives have a fitted effect of over 75% in size
Target sequence (Q96KQ7 913-1193 limits assumed): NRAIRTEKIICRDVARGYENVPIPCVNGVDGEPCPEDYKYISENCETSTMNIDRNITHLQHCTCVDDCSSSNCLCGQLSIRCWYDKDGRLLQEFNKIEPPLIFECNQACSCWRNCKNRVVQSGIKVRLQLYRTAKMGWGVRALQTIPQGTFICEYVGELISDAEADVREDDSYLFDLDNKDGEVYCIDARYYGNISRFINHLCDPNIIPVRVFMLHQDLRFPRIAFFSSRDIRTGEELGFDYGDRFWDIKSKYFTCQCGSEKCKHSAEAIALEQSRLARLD
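AlphaScreen detection with an anti-monomethyl H3K9 antibody quantified product after a 2 h room-temperature reaction containing 500 nM biotinylated H3K9 peptide, 20 µM SAM and 20 nM enzyme, which had been preincubated 15 min with compound.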
HP1b chromo inh: inhibitors of HP1-beta chromodomain binding to methylated histone tails | Potency, µM (doses to about 114 µM), for the others: at the top dose activity change, negative = inhibition, usual class: inhibitors | P83916 | AlphaScreen HP1-beta / biotin-H3K9me3 peptide binding | hit rate 0.56% among 390,000; note: nearly all actives have a fitted effect of over 70% in size
Target sequence (P83916 whole entry, looked up): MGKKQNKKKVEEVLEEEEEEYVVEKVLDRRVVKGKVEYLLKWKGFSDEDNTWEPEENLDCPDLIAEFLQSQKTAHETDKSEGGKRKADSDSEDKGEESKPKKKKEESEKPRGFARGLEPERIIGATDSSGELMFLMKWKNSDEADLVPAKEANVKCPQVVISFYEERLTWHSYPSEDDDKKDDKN
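AlphaScreen: HP1-beta (50 nM) preformed 30 min with biotin-H3(1-18)K9me3 peptide (50 nM) in PBS pH 7.4, 0.01% Tween-20. Compound added for 30 min at RT, then streptavidin donor/nickel chelate acceptor beads (10 ug/mL) for 30 min.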
Starred values were filed as active, the others as inactive; ? = inconclusive; nt = not tested or not shown; [ ] = remark or other dose. Calls come from the whole dose curve; as a rule, active = well fitted curve in the direction sought with a large enough effect; inconclusive = small, poorly fitted or top-dose-only effect, or another doubt; inactive = no such curve, though single readings can be large; an effect the other way counts as inactive or inconclusive. Potency is the fitted concentration of half-maximal effect.

SMILES	JMJD2A Tudor	BAZ2B block	Sfp PPTase inh	G9a inh	HP1b chromo inh
O=C(O)CCCn1c(=S)[nH]c2c(sc3ccc([N+](=O)[O-])cc32)c1=O	18µM*	?	45µM*	8.9µM*	32%
COc1ccc(CNS(=O)(=O)c2cc3c(cc2Cl)NC(=O)CO3)cc1	-13%	?	5%	-3%	15%
COc1cc(CCC(=O)OCC(=O)c2ccc[nH]2)cc(OC)c1OC	-19%	-4%	nt	?	5%
COc1cccc(N2CCN(c3ncnc4c3c(-c3ccccc3)cn4-c3ccc(F)cc3)CC2)c1	-29%	-3%	nt	-3%[59 µM]	16%
C=CCN(c1ccccc1)S(=O)(=O)c1cccc(C(=O)Nc2cc(C)ccn2)c1	-12%	-6%	nt	-20%	46%
COc1ccccc1CC(=O)N1CCOCC1	-11%	10%	0%	10%[0.501 µM]	15%
O=C(N/N=C/c1ccc(Sc2nc3ccccc3[nH]2)o1)c1ccncc1	-13%	-6%	-5%	45µM*	?
C=CCOc1cccc(C2/C(=C(\O)c3ccc4c(c3)OCCO4)C(=O)C(=O)N2CCN2CCOCC2)c1 (configuration not stated)	-23%	?	14%	40µM*	48%
Cc1[nH]c2ccc(C(=O)N3CCN(c4ccccc4Cl)CC3)cc2c1C	45µM*	22µM*	?	?	?
CC(OC(=O)c1cccc(S(=O)(=O)N2CCCC2)c1)C(=O)NC1CCCCC1C (configuration not stated)	-18%	9%	nt	?	-4%
COc1ccc(N2CCN(CCCNC(=O)c3sc4ncccc4c3-n3cccc3)CC2)cc1	40µM*	35µM*	nt	16µM*	-27%[57 µM]
COc1cc(C(=O)NCCN2C(=O)S/C(=C\c3ccc(F)cc3)C2=O)ccc1OCC(=O)N1CCOCC1	-23%	2%	28%	12%[59 µM]	60%
O=C(NC(=S)N1CCCc2ccccc21)c1ccco1	-22%	?	?	45µM*	19%
Cc1ccc(C(=O)CSc2ccccn2)cc1	8%	11%	50µM*	8.9µM*	25%
COc1ccc(NC(=S)Nc2cccc([N+](=O)[O-])c2)cc1	-21%	?	-29%	nt	-14%
O=C(Nc1cccc(Cl)c1)Nc1cc(S(=O)(=O)N2CCOCC2)ccc1N1CCCC1	-29%	-38%	-18%	?	?
CN[C@@H]1[C@H](O[C@@H]2O[C@H](C)[C@@](O)(CO)[C@H]2O[C@H]2[C@H](O)[C@H](O)[C@H](N=C(N)N)[C@@H](O)[C@@H]2N=C(N)N)O[C@@H](CO)[C@H](O)[C@H]1O	nt	nt	0%	10µM*	nt
O=[N+]([O-])c1ccc(/C=N\N2CCN(c3ccc(Cl)cc3)CC2)cc1	-5%	1%	7%	-31%	40%
CSCC[C@H](NC(=O)c1cc2c([nH]c3ccccc32)c(-c2ccccc2)n1)C(=O)O	-24%	?	13%	-21%	8%
O=c1[nH]nc(SCc2cc(Cl)ccc2Cl)c(=O)[nH]1	-20%	-2%	11%	-2%	0%
Clc1cccc(-c2ccc(C=Nc3ccc(N4CCOCC4)cc3)o2)c1	?	32µM*	-20%	3.2µM*	?
Cc1ccc2ccc3cccc4ccc1c2c34	217%	343%	nt	-3%[0.501 µM]	377%
COc1ccccc1OCCCOc1c(C)cc(C)cc1Br	87%	151%	-3%	103%[59 µM]	177%
CCOc1ccc(NC(=O)c2sc3nc(N4CCOCC4)c4c(c3c2N)CC(C)(C)OC4)cc1	10%	-3%	-15%	79µM*	25%
CCCC(=O)Nc1c2c(nn1-c1ccc(C)cc1C)CSC2	-19%	-5%	?	22µM*	28%
SMILES	JMJD2A Tudor	BAZ2B block	Sfp PPTase inh	G9a inh	HP1b chromo inh
Cc1cccc(C(=O)N/C(=C\c2ccc(C)o2)C(=O)O)c1	-21%	-13%	18%	?	23%
COc1cc(C(=O)Nc2cccc(S(=O)(=O)N3CCCC3)c2)cc(OC)c1C	-29%	-38%	-17%	32µM*	6%
CCN(CC)S(=O)(=O)c1ccc(NC2c3ccccc3C(=O)N2Cc2ccco2)cc1 (configuration not stated)	-22%	-25%	-18%	?	-5%
CCn1c(O)c(N=NC2=NC(=O)CS2)c2ccccc21	?	50µM*	-29%	2%[0.0925 µM]	-6%
Cc1ccc(C)c(CN2C(=O)CSc3ccc(C(=O)NCc4ccccc4)cc32)c1	-5%	8%	nt	-4%[59 µM]	35%
COc1ccc(-c2[nH]c(-c3ccccc3)nc2SCC(=O)Nc2ccc3c(c2)OCCO3)cc1	?	?	nt	?	-8%
COc1cc2c3nnc(-c4ccc(F)cc4)c-3cn(Cc3cccc(F)c3)c2cc1OC	?	nt	45µM*	45µM*	-32%
COc1ccc(OC)c(/C=C(\C#N)c2nc3ccccc3c(=O)[nH]2)c1	-27%	-9%	nt	5%[59 µM]	51%
CCCCn1c(N)c(N(CCOC)C(=O)c2cnc(C)cn2)c(=O)[nH]c1=O	-9%	12%	nt	40µM*	27%
CC1(C)CC(C)(c2ccc(O)cc2O)N(c2ccc3ccccc3c2)C(=S)N1 (configuration not stated)	?	45µM*	25%	?	-33%
Cc1n[nH]c(=S)n1/N=C/c1ccc(-c2ccccc2[N+](=O)[O-])o1	40µM*	-32%	8.9µM*	?	3%
C=CCNc1oc(COc2ccc(C)cc2)nc1C#N	-17%	2%	-15%	?	38%
C=CCN(CC=C)CCOc1cc(C)ccc1[N+](=O)[O-]	?	22µM*	-13%	10µM*	28µM*
COC(=O)[C@@]1(Cc2ccc(OC)cc2)[C@H]2c3cc(C(=O)N4CCCC4)n(Cc4ccc(OC)c(OC)c4)c3C[C@H]2CN1C(=O)c1ccccc1	nt	?	-7%	45µM*	nt
CC(C)(O)CN(CCCNC(=S)Nc1ccccc1)C(=S)Nc1ccccc1	-22%	nt	nt	nt	1%
Cc1ccc(N(CC(=O)NCCSc2ccccn2)S(C)(=O)=O)cc1	-8%	-2%	-7%	28µM*	33%
COc1ccccc1Nc1nc(N)nc(CCl)n1	-1%	-14%	1%	nt	36%
Nc1c(C(=O)NCc2ccco2)c2nc3ccccc3nc2n1CCc1ccccc1	28%	0%	50µM*	?	67%
CC(C)n1c(=S)[nH]c2ccccc21	79µM*	-22%	79µM*	?	-19%
COc1ccc(CNC(=O)C2CCN(S(=O)(=O)c3cccc4nonc34)CC2)cc1	-19%	7%	6%	3%	7%
COc1ccc(CN2CCN(C3CCC3)CC2CCO)cc1C (configuration not stated)	-7%	-2%	2%	nt	45%
Cc1c(C(=O)c2ccccc2)c2ccccn2c1CCc1ccccn1	-35%	71µM*	-48%	40µM*	18%
Cc1occc1C(=O)NCc1ccco1	-20%	?	-4%	10%[59 µM]	-3%
O=C(NC(=S)Nc1ccccc1[N+](=O)[O-])c1ccccc1	?	-18%	28µM*	25µM*	?
